Data reported in PubChem BioAssay (EPA / NIEHS).
The source made the active and inactive calls. The calls were made as follows: active = hit-call score of the fitted dose curve at least 0.9, where 1 is the maximum; inactive = score below 0.9.

Assay: ATG_GATA_CIS: Attagene CIS-FACTORIAL HepG2 Assay for human GATA Binding Protein (AID 2282944)
Settings: HepG2 GATA cis-element reporter, Attagene multiplex mRNA; actives raise or lower the signal
Experimental: ATG_CIS is a cell-based, multiplexed-readout assay that uses HepG2, a human liver cell line, with measurements taken at 24 hours after chemical dosing in a 24-well plate.ATG_GATA_CIS is one of 52 assay component(s) measured or calculated from the ATG_CIS assay. It is designed to make measurements of mRNA induction, a form of inducible reporter, as detected with fluorescence intensity signals by Reverse transcription polymerase chain reaction (RT-PCR) and Capillary electrophoresis technology.Data from the assay component ATG_GATA_CIS was analyzed into 1 assay endpoint. This assay endpoint, ATG_GATA_CIS, was analyzed with bidirectional fitting relative to DMSO as the negative control and baseline of activity. Using a type of inducible reporter, measures of mRNA for gain or loss-of-signal activity can be used to understand the reporter gene at the transcription factor-level as they relate to the gene GATA1. Furthermore, this assay endpoint can be referred to as a primary readout, because this assay has produced multiple assay endpoints where this one serves a reporter gene function. To generalize the intended target to other relatable targets, this assay endpoint is annotated to the dna binding intended target family, where the subfamily is GATA proteins.
Human liver HepG2 cells are transiently transfected with multiple reporter transcription units (MRTUs) in 6-well plates using FuGene 6 reagent (Roche; 3 ml FuGene/1 mg DNA). The MRTU constructs are regulated by a cis-regulating element (promoter). […] A major difference between the CIS and TRANS system is that in CIS activities of endogenous TFs are measured, whereas the TRANS assay evaluates changes in activities of exogenous, chimeric NR-Gal4 proteins. […] At the end of 24 hour incubation, total RNA was isolated using TriZol reagent (Invitrogen). The isolated RNA is then reverse-transcribed using oligo(dT) primer and Mo-MLV reverse transcriptase (Invitrogen) with DNAse I (Ambion) treatment for 30 min. The one-tenth of the produced cDNA was amplified by PCR using Taq DNA polymerase (Invitrogen) and two reporter sequence-specific primers. The PCR products were fluorescently labeled by primer extension with 6-arboxyfluorescein (6-FAM) 5'-labeled reporter sequence-specific primer (2 min at 95 C, 20 s at 68 C and 10 min at 72 C) and these products were digested with 5U of HpaI (New England Biolabs) for 2h at 37 C. The fragments were purified using Qiaquick PCR columns (Qiagen), analyzed on an ABI 3130xL genetic analyzer (Applied Biosystems) with peak positions identified by using a set of X-rhodamine (ROX)-labeled MapMarker1000 molecular weight standards (BioVentures). The raw capillary electrophoresis data was processed using Attagraph software (Attagene).

outcome, inactive:
CC(=O)[C@H]1[C@H](C#N)C[C@H]2[C@@H]3CC=C4C[C@@H](O)CC[C@]4(C)[C@H]3CC[C@@]21C
Cc1ccc(C(C)c2ccc(C)c(C)c2)cc1C
OC1CCCCCCCCCCC1
Cc1cc(C)c(C(=O)O)c(C)c1
C=CC(C)(C)C
Cc1cccc(N(C)C(=S)Oc2ccc3ccccc3c2)c1
CCOC(F)(F)C(F)(F)C(F)(F)C(F)(F)F
O=[N+]([O-])c1ccc(CO)cc1
Clc1nc2ccccc2s1
CCN(CC)c1ccc(C(=O)c2ccccc2C(=O)O)c(O)c1
CC(C)(C)C1CCCCC1=O (stereo not given)
C=CCOCC(O)CCl (stereo not given)
O=Cc1ccc(CO)o1
O=C(O)Cc1c(Cl)ccc(Cl)c1Cl
CCN(CC#N)c1cccc(C)c1
[Cl][Bi]([Cl])([c]1ccccc1)([c]1ccccc1)[c]1ccccc1
CCCCCCCCCCCCCCCC[n+]1ccccc1
C1=CCCC1
N=c1ccn2c(n1)O[C@H]1[C@H](O)[C@@H](CO)O[C@H]12
CC(C)COC(=O)C=Cc1ccccc1
CCC(C)C=O (stereo not given)
Cc1cccc(OCCOc2cccc(C)c2)c1
Cc1cc(=O)n(-c2ccccc2)n1C
CC1=CC[C@H](C(C)C)C=C1
N[C@H]1C(O)O[C@H](CO)[C@H](O)[C@@H]1O (stereo not given in full)
C=CC=CC=CCCCCC
C#CC1(O)CC[C@H]2[C@@H]3CCC4=CCCC[C@@H]4[C@H]3CC[C@@]21C (stereo not given in full)
c1ccc(-c2ccccn2)nc1
CCCCCCCCCCCSCC(=O)O
CC(=O)Oc1ccc(C(C)=O)cc1
O=C(Cl)c1cc(C(=O)Cl)cc(C(=O)Cl)c1
O=C(Nc1cccc(C(F)(F)F)c1)c1cc(Br)cc(Br)c1O
O=Nc1ccc(O)cc1
O=C1CCCN1CCO
CCCCCCCC[N+](C)(CCCCCCCC)CCCCCCCC
O=S1(=O)OC(c2ccc(O)cc2)(c2ccc(O)cc2)c2ccccc21
CC(C)c1ccc2cc(C(C)C)ccc2c1
CCOC(=O)N1CCC(=C2c3ccc(Cl)cc3CCc3cccnc32)CC1
Cc1oncc1C(=O)Nc1ccc(C(F)(F)F)cc1
CC=CCO
